This note sets out measurements from PubChem BioAssay (NCI).

SMILES strings stand for the structures. About 83,000 compounds went through this panel and 20% of them were active in at least one assay; those are over-represented in the sample as a whole.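 Cell lines were cultured in 96-well plates, exposed to a single compound concentration, and assessed for percent growth 48 hours later.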 Unmarked numbers belong to inactive results. The source made the active and inactive calls. Rule for the calls: active = growth percent below 10; inactive = the rest.

The test system of this assay is MDA-MB-468 breast. The assay is described as follows: NCI-60 one-dose screen, 48 h (100 = growth as untreated, 0 = no growth, -100 = all killed). Particulars: 10 µM unless noted.
Turning to `CCOP(C)(=O)/C(Cc1ccc(OC)c(OC)c1)=N\O` (stereo not given), the growth was 96.5%.

For `COC(=O)/C=C1\SC(=Nc2cccc(Cl)c2)N(CCc2c[nH]c3ccccc23)C1=O`, the growth is 54.4%.

For the compound `O=C(CN1C(=O)S/C(=C\C(Cl)=C\c2ccccc2)C1=O)NCCc1ccc(O)cc1`, the growth is 17.3%.

On to `O=C(Nc1ccc(C23CC4CC(CC(c5ccccc5)(C4)C2)C3)cc1)c1cccs1`, for which the growth is 38.6%.

Regarding `O=C(/C=C/c1cccc(F)c1)c1cccc(OCCCCOc2cccc(C(=O)/C=C/c3cccc(F)c3)c2)c1`, the growth was 87.2%.

On to `COc1cc(-c2nn(C(C)(C)C)cc2-c2ccnc(NCCCNS(=O)(=O)c3ccc(C)cc3)n2)ccc1Cl`, for which the growth is 79%.

In the case of `Cc1nn(-c2ccc(Cl)cc2)c2ncnc(N/N=C/c3cccc([N+](=O)[O-])c3)c12`, the growth was 117%.

Take `O=C1C2=C(C(=O)c3c(O)cccc31)C(c1ccco1)c1sc(=O)[nH]c1S2` (stereo not given): the growth was 7.85% (active).

Consider `COc1ccc(-n2nc(C(=O)NCC(=O)O)nc2-c2ccccc2)cc1`, for which the growth was 115%.

Take `O=c1[nH]cc(/C=N\Nc2ccccc2)c(=O)[nH]1`: the growth was 90.7%.

`COc1cccc2cc(-c3cc4ccccc4[nH]3)/c(=N/C(=S)Nc3ccc(C)cc3)oc12`: the growth was 81.6%.

For `CCn1c(SCc2ccc(C)cc2)nnc1-c1nn(-c2ccc(Cl)cc2Cl)c(-c2ccc(Cl)cc2)c1C`, the growth is 6.59% (active).

`Oc1cccc(-c2nc3sccn3c2-c2ccncn2)c1`: the growth is 83%.

`COc1ccc(C2=NN(C(C)=O)C(c3cc(OC)c(OC)c(OC)c3)C2)cc1` (stereo not given): the growth was 108%.

For the compound `COc1ccc(/C=C/C=C\C(=O)c2ccc(-n3ccnc3)cc2)cc1`, the growth is 92.4%.

Consider `CC(C)Sc1nc(Cl)c(C#N)c(-c2ccc(F)cc2)n1`, for which the growth was 98.9%.

For the compound `CC(C)=C1C=C2CC[C@@H]3[C@](C)(CCC[C@@]3(C)C(=O)O)[C@H]2CC1`, the growth is 0.17% (active).

With `O=C(Nc1ccccc1CNc1nc(Nc2ccc(OCCN3CCCC3)cc2)ncc1Cl)NC1CCCCC1`, the growth is 89.4%.

With `COc1cc(-c2nc(-c3nnc(-c4cccnc4)o3)c3ccccn23)cc(OC)c1OC`, the growth is 104%.

As to `CCc1cc2n(n1)-c1ncc(C(=O)OC)cc1Oc1ccccc1-2`, the growth is 95.2%.

Consider `O=C(NNC(=S)Nc1ccccc1)c1cc2ccc1CCc1ccc(cc1)CC2`, for which the growth is 67%.

For the compound `COc1ccc2c(c1)c(-c1noc(C(=O)c3cn(C)c4ncc(Br)cc34)n1)cn2C`, the growth is 76.1%.

In the case of `O=[N+]([O-])c1ccc(Oc2nc(Nc3ccc(O[C@H]4CO[C@H]5[C@@H]4OC[C@@H]5O)c(Cl)c3)ncc2F)c(Cl)c1`, the growth is 15.8%.

Consider `COc1cc(-c2c3sc(=O)[nH]c3nc3c2c(=O)[nH]n3C(C)C)cc2c1OCO2`, for which the growth was 92.3%.

With `O=C(Nc1ccccc1C(F)(F)F)C1=NCCCCN1`, the growth was 94.8%.

Regarding `O=C(c1ccccc1)N(C(=S)NCCc1ccc(Cl)cc1)c1ccccc1`, the growth is 30.3%.

Turning to `CCOC(=O)c1ccc(NC(=O)N2CC(C)OC(C)C2)cc1` (stereo not given), the growth was 91.7%.

Regarding `N#CSCC1CC(O)(c2ccccc2)C(c2ccccc2)C(c2ccc(Cl)cc2)O1` (stereo not given), the growth is -58.9% (active).

Regarding `COC(=O)c1cc(=O)nc(N/N=C/c2ccc(C)cc2)s1`, the growth was 110%.

Regarding `Oc1c(N=Nc2nn[nH]n2)ccc2ccccc12`, the growth was 85.3%.

Take `COc1ccc(-c2nc(N/N=C/c3ccco3)nc(N3CCOCC3)c2C#N)cc1`: the growth is 36%.

Turning to `COc1ccc(C(Cn2ccnc2)Sc2ccc(Cl)c(Cl)c2)cc1` (stereo not given), the growth is 63%.

Consider `C1CCC(C(CC2CCCCN2)C2CCCCC2)CC1` (stereo not given), for which the growth was -90.1% (active).

Take `O=C(Nc1ccc(Cl)cc1)c1cc(NCc2cc(O)ccc2O)ccc1O`: the growth was 81.2%.

For the compound `NC(N)=Nc1ccc(Oc2cccc(Nc3ccc(Br)c(C(F)(F)F)c3)c2)cn1`, the growth is -80.3% (active).

With `Cc1cc(O)c(C2=NN(c3ccc(S(N)(=O)=O)cc3)C(/C=C/c3ccccc3)C2)cc1Cl` (stereo not given), the growth is 43.3%.

With `CNCCNc1nc2ccccc2c2c(=O)c3cccc(C)c3sc12`, the growth is -14.9% (active).

`O=C(Nc1nc2ccc(C(=O)N3CCN(/C=C/c4ccccc4)CC3)cc2s1)c1ccc(NCCc2ccccc2)c([N+](=O)[O-])c1`: the growth is 22.6%.

Take `COc1cccc(-c2nc3occn3c2-c2ccnc(NCCNS(=O)(=O)c3ccc(C(F)(F)F)cc3)n2)c1`: the growth was 77.4%.

For `CC(C)Cc1ccc(C(C)C(=O)NCc2c[nH]c3ccc(Cl)cc23)cc1` (stereo not given), the growth was 80.7%.
